± gives the standard deviation of the averaged measurements. Over roughly 1,600 compounds, “normalized growth (OD600, IQM-normalized) in LPM” has its median near 1; the lowest 2% begin near 0.014. The full list was thinned out, with the lowest values kept by preference.
Test system: Salmonella enterica serovar Typhimurium SL1344
Assay: normalized growth (OD600, IQM-normalized) in LPM (fraction of plate interquartile mean); higher = more bacterial growth (less inhibition)
Conditions: LPM pH 5.8; 10 µM; 16 h

| SMILES | normalized growth |
| --- | --- |
| CN(C)c1cc(NC(=O)CNC(C)(C)C)c(O)c2c1C[C@H]1C[C@H]3[C@H](N(C)C)C(O)=C(C(N)=O)C(=O)[C@@]3(O)C(O)=C1C2=O | 0.962 ± 0.053 |
| CC(=O)NC(Cc1ccccc1)C(=O)O (stereo unspecified) | 0.957 ± 0.064 |
| CC(=O)OCC(=O)[C@@]1(O)CC[C@H]2[C@@H]3CCC4=CC(=O)CC[C@]4(C)[C@@]3(F)[C@@H](O)C[C@@]21C | 1.09 ± 0.11 |
| OC[C@@H](O)[C@@H](O)CO | 0.975 ± 0.05 |
| O=C(O)C(=O)O.[NH-][C@@H]1CCCC[C@H]1[NH-].[Pt+2] | 0.742 ± 0.017 |
| O=C(O)P(=O)(O)O | 0.953 ± 0.027 |
| C=C1c2cccc(O)c2C(=O)C2=C(O)[C@]3(O)C(=O)C(C(N)=O)=C(O)[C@@H](N(C)C)[C@@H]3[C@@H](O)[C@H]12 | 0.0154 ± 0.00028 |
| COc1cc(/C=C/C(=O)N2CCCCCCC2)cc(OC)c1OC | 0.961 ± 0.025 |
| Cc1cc(C2CCCCC2)n(O)c(=O)c1 | 0.183 ± 0.014 |
| O=c1[nH]c(=O)n([C@H]2C[C@H](O)[C@@H](CO)O2)cc1I | 1.05 ± 0.026 |
| CO/N=C1\CN(c2nc3c(cc2F)c(=O)c(C(=O)O)cn3C2CC2)CC1CN (stereo unspecified) | 0.0206 ± 0.00035 |
| O=C(O)C1=C(CSc2nnnn2CS(=O)(=O)O)CS[C@@H]2[C@H](NC(=O)[C@H](O)c3ccccc3)C(=O)N12 | 1.01 ± 0.024 |
| CC(=O)N(c1onc(C)c1C)S(=O)(=O)c1ccc(N)cc1 | 1.08 ± 0.046 |
| C=C(C)[C@H]1CC=C(C)CC1 | 0.978 ± 0.024 |
| CCn1cc(C(=O)O)c(=O)c2cc(F)c(N3CCN(C)CC3)cc21 | 0.0116 ± 0.00051 |
| CCC(C)(C)C(=O)O[C@H]1C[C@@H](C)C=C2C=C[C@H](C)[C@H](CC[C@@H]3C[C@@H](O)CC(=O)O3)[C@H]21 | 0.777 ± 0.071 |
| C[C@H]1COc2c(N3CCN(C)CC3)c(F)cc3c(=O)c(C(=O)O)cn1c23 | 0.00833 ± 0.00037 |
| CN(C)c1ccc(O)c2c1C[C@H]1C[C@H]3[C@H](N(C)C)C(O)=C(C(N)=O)C(=O)[C@@]3(O)C(O)=C1C2=O | 0.0111 ± 0.00049 |
| C[C@]12CCC(=O)C=C1[C@@H]1C[C@@H]1[C@H]1[C@@H]3[C@@H]4C[C@@H]4[C@@]4(CCC(=O)O4)[C@@]3(C)CC[C@@H]12 | 1.07 ± 0.069 |
| CN1CCCC(n2nc(Cc3ccc(Cl)cc3)c3ccccc3c2=O)CC1 (stereo unspecified) | 1.04 ± 0.039 |
| CCn1cc(C(=O)O)c(=O)c2cc(F)c(N3CCNCC3)cc21 | 0.0247 ± 0.0053 |
| CC(C)(O)c1ccccc1CC[C@@H](SCC1(CC(=O)O)CC1)c1cccc(/C=C/c2ccc3ccc(Cl)cc3n2)c1 | 1 ± 0.023 |
| O=C(OC[C@H]1O[C@@H](OC(=O)c2cc(O)c(O)c(OC(=O)c3cc(O)c(O)c(O)c3)c2)[C@H](OC(=O)c2cc(O)c(O)c(OC(=O)c3cc(O)c(O)c(O)c3)c2)[C@@H](OC(=O)c2cc(O)c(O)c(OC(=O)c3cc(O)c(O)c(O)c3)c2)[C@@H]1OC(=O)c1cc(O)c(O)c(OC(=O)c2cc(O)c(O)c(O)c2)c1)c1cc(O)c(O)c(OC(=O)c2cc(O)c(O)c(O)c2)c1 | 1.08 ± 0.013 |
| CNC(=C[N+](=O)[O-])NCCSCc1csc(CN(C)C)n1 | 1.15 ± 0.28 |

| SMILES | normalized growth |
| --- | --- |
| CC(O)(CC(=O)O)CC(=O)O | 0.921 ± 0.018 |
| CCc1cn([C@H]2C[C@H](O)[C@@H](CO)O2)c(=O)[nH]c1=O | 0.664 ± 0.046 |
| CCn1cc(C(=O)O)c(=O)c2cc(F)c(N3CCNCC3)nc21 | 0.0514 ± 0.033 |
| Nc1ncnc(Nc2ccc(Cl)cc2)n1 | 0.999 ± 0.071 |
| CCC[C@@H]1C[C@@H](C(=O)N[C@@H]([C@H]2O[C@H](SC)[C@H](O)[C@@H](O)[C@H]2O)[C@@H](C)O)N(C)C1 | 1.096 ± 0.0085 |
| COc1cccc(OC)c1C(=O)N[C@@H]1C(=O)N2[C@@H]1SC(C)(C)[C@@H]2C(=O)O | 1.12 ± 0.019 |
| CC=CC1=C(C(=O)O)N2C(=O)[C@@H](NC(=O)[C@H](N)c3ccc(O)cc3)[C@H]2SC1 | 1.04 ± 0.032 |
| CN1CCCN=C1COC(=O)C(O)(c1ccccc1)C1CCCCC1 (stereo unspecified) | 1.23 ± 0.026 |
| CN(C)[C@@H]1C(O)=C(C(N)=O)C(=O)[C@@]2(O)C(O)=C3C(=O)c4c(O)cccc4[C@@](C)(O)[C@H]3[C@H](O)[C@@H]12 | 0.0138 ± 0.00025 |
| C=C(NC(=O)C(=C)NC(=O)c1csc(C2=N[C@@H]3c4csc(n4)[C@H]4NC(=O)c5csc(n5)[C@H]([C@](C)(O)[C@@H](C)O)NC(=O)[C@H]5CSC(=N5)/C(=C/C)NC(=O)[C@H]([C@@H](C)O)NC(=O)c5csc(n5)[C@]3(CC2)NC(=O)[C@H](C)NC(=O)C(=C)NC(=O)[C@H](C)NC(=O)[C@H]([C@@H](C)CC)N[C@@H]2C=Cc3c([C@H](C)O)cc(nc3[C@H]2O)C(=O)O[C@@H]4C)n1)C(N)=O | 1 ± 0.09 |
| CC(=O)NCCCS(=O)(=O)O | 0.949 ± 0.11 |
| C=C1c2c(Cl)ccc(O)c2C(=O)C2=C(O)[C@]3(O)C(=O)C(C(N)=O)=C(O)[C@@H](N(C)C)[C@@H]3[C@@H](O)[C@H]12.O=C(O)c1cc(S(=O)(=O)O)ccc1O | 0.0199 ± 0.00036 |
| CN(C)[C@@H]1C(O)=C(C(=O)NCN2CCCC2)C(=O)[C@@]2(O)C(O)=C3C(=O)c4c(O)cccc4[C@@](C)(O)[C@H]3C[C@@H]12 | 0.854 ± 0.027 |
| CCCCC(=O)N(Cc1ccc(-c2ccccc2-c2nnn[nH]2)cc1)[C@H](C(=O)O)C(C)C | 0.845 ± 0.034 |
| CNCC[C@H](Oc1cccc2ccccc12)c1cccs1 | 1.05 ± 0.046 |
| CCN(CC)CCOc1ccc(C(=C(Cl)c2ccccc2)c2ccccc2)cc1 | 1.07 ± 0.023 |
| CN1CCN(c2cc3c(cc2F)c(=O)c(C(=O)O)cn3-c2ccc(F)cc2)CC1 | 0.0108 ± 0.00018 |
| CCN(CC)CCNC(=O)COc1ccc(OC)cc1 | 0.869 ± 0.0096 |
| CC(C)CCCC(C)N (stereo unspecified) | 1.05 ± 0.09 |
| C=CC1=C(C(=O)O)N2C(=O)[C@@H](NC(=O)/C(=N\O)c3csc(N)n3)[C@H]2SC1 | 0.0112 ± 0.00049 |
| CC1(C)[C@H]2CC[C@]1(CS(=O)(=O)O)C(=O)C2=Cc1ccc(C=C2C(=O)[C@@]3(CS(=O)(=O)O)CC[C@@H]2C3(C)C)cc1 | 0.989 ± 0.073 |
| COc1ccc(-c2cc(C(F)F)nn2-c2ccc(S(N)(=O)=O)cc2)cc1F | 1.01 ± 0.035 |
| CC(=O)OCC[N+](C)(C)C | 1.05 ± 0.023 |
| CC1COc2c(N3CCN(C)CC3)c(F)cc3c(=O)c(C(=O)O)cn1c23 (stereo unspecified) | 0.0109 ± 0.00084 |

| SMILES | normalized growth |
| --- | --- |
| C[N+]1(C)[C@@H]2CC[C@H]1C[C@@H](OC(=O)C(O)c1ccccc1)C2 (stereo partly specified) | 0.976 ± 0.081 |
| O=C1C(CC[S+]([O-])c2ccccc2)C(=O)N(c2ccccc2)N1c1ccccc1 (stereo unspecified) | 1.097 ± 0.0059 |
| CC1=CC(=O)NS(=O)(=O)O1 | 0.928 ± 0.054 |
| CS(=O)(=O)c1ccc(C2=C(c3ccccc3)C(=O)OC2)cc1 | 1.07 ± 0.11 |
| CN(C)[C@@H]1C(O)=C(C(N)=O)C(=O)[C@@]2(O)C(O)=C3C(=O)c4c(O)ccc(Cl)c4[C@@H](O)[C@H]3C[C@@H]12 | 0.00865 ± 0.00039 |
| CCOC(=O)OC(C)OC1=C(C(=O)Nc2ccccn2)N(C)S(=O)(=O)c2ccccc21 (stereo unspecified) | 1.04 ± 0.05 |
| O=c1[nH]c(=O)n([C@H]2C[C@H](O)[C@@H](CO)O2)cc1F | 0.0114 ± 0.00023 |
| CC(=O)[C@H]1CC[C@H]2[C@@H]3CC=C4C[C@@H](OC(=O)CCC(=O)O)CC[C@]4(C)[C@H]3CC[C@]12C | 1.02 ± 0.027 |
| N=C(N)NCC1COC2(CCCCC2)O1 (stereo unspecified) | 0.863 ± 0.015 |
| C/C(=C\C(=O)OCCCCCCCCC(=O)O)C[C@@H]1OC[C@H](C[C@@H]2O[C@H]2[C@@H](C)[C@H](C)O)[C@@H](O)[C@H]1O | 0.00952 ± 0.00017 |
| CN(C)[C@@H]1C(O)=C(C(N)=O)C(=O)[C@@]2(O)C(O)=C3C(=O)c4c(O)cccc4[C@@](C)(O)[C@H]3C[C@@H]12 | 0.0127 ± 0.00026 |
| CO/N=C(\C(=O)N[C@@H]1C(=O)N2C(C(=O)O)=C(COC(C)=O)CS[C@H]12)c1csc(N)n1 | 0.0479 ± 0.0089 |
| CN(C)[C@@H]1C(O)=C(C(N)=O)C(=O)[C@@]2(O)C(O)=C3C(=O)c4c(O)ccc(Cl)c4[C@@](C)(O)[C@H]3C[C@@H]12 | 0.0113 ± 0.00051 |
| CCN(CC)CCc1nc(-c2ccccc2)no1 | 0.956 ± 0.062 |
| OC[C@H]1O[C@@H](O[C@H]2[C@H](O)[C@@H](O)C(O)O[C@@H]2CO)[C@H](O)[C@@H](O)[C@H]1O (stereo partly specified) | 1.14 ± 0.057 |
| CO/N=C(\C(=O)N[C@@H]1C(=O)N2C(C(=O)O)=C(C[N+]3(C)CCCC3)CS[C@H]12)c1csc(N)n1 | 0.0232 ± 0.0056 |
| CC(C)[C@H](NC(=O)[C@H](CC(=O)O)NC(=O)[C@H](CCCCN)NC(=O)[C@@H](N)CCCN=C(N)N)C(=O)N[C@@H](Cc1ccc(O)cc1)C(=O)O | 0.991 ± 0.011 |
| Cc1c(Nc2ncccc2C(=O)O)cccc1C(F)(F)F | 1.04 ± 0.041 |
| O=C1c2c(O)cccc2C([C@@H]2O[C@H](CO)[C@@H](O)[C@H](O)[C@H]2O)c2cc(CO)cc(O)c21 (stereo partly specified) | 1 ± 0.043 |
| CC1CCc2c(N3CCC(O)CC3)c(F)cc3c(=O)c(C(=O)O)cn1c23 (stereo unspecified) | 0.0179 ± 0.013 |
| O=S(=O)(O)CCSSCCS(=O)(=O)O | 1.02 ± 0.069 |
| O=C(O)c1cn(-c2ccc(F)cc2)c2cc(N3CCNCC3)c(F)cc2c1=O | 0.0341 ± 0.0073 |
| CCN(CC)C(=O)c1cccnc1 | 1.14 ± 0.095 |
